Bioassay records from PubChem BioAssay.
Pol beta inh – qHTS Assay for Inhibitors of DNA Polymerase Beta; 340,000 compounds, 1.3% hits; Pol beta primer extension/strand displacement, fluorescence kinetic; Potency, µM (highest dose often 114 µM), for the others: top-dose activity change, negative = inhibition, actives largely listed as inhibitors; note: potency is the fitted concentration of half-maximal effect; % is set by controls: 0 for no effect and ±100 for the full control effect
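Pol beta (10 nM) was preincubated with compound for 15 min at room temperature. The reaction was then started with 50 nM substrate and read immediately and after a further 10 min at room temperature.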
Pol eta inh-1 – qHTS for Inhibitors of Polymerase Eta. recombinant Pol eta, fluorescent DNA replication assay. AID 588591, 2011. DNA polymerase eta (Homo sapiens), Q9Y253. 390,000 compounds, 1.2% hits. Potency, µM (series often up to 114 µM), for the others: at the top dose activity change, negative = inhibition, most hits filed as inhibitors; note: potency is the fitted concentration of half-maximal effect; % is set by controls: 0 for no effect and ±100 for the full control effect
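Pol eta (10 nM) was preincubated with compounds for 15 min at room temperature, after which fluorescent replication substrate (50 nM final) was added to start the reaction. Fluorescence was read kinetically at 0 and 10 min.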
Pol iota inh – qHTS for Inhibitors of Polymerase Iota; DNA polymerase iota (Homo sapiens), Q9UNA4; Pol iota fluorescent replication assay, 10 min; Potency, µM (highest dose often 115 µM), for the others: at the top dose activity, negative = inhibition, actives largely listed as inhibitors; 390,000 compounds, 1% hits; AID 588590, 2011; note: potency is the fitted concentration of half-maximal effect
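Fluorescent replication assay read twice, at 0 min and 10 min after adding 50 nM (final) substrate. Enzyme (10 nM) and compounds were first incubated 15 min at room temperature; enzyme-free buffer wells were negative controls.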
Pol kappa inh-1 – qHTS for Inhibitors of Polymerase Kappa; purified Pol kappa, fluorescent DNA synthesis assay, 10 min; Potency, µM (titrated, usually from 107 µM), without a hit: at the highest dose activity, negative = inhibition, most hits filed as inhibitors; 400,000 compounds, 0.53% hits; AID 588579, 2011; note: potency is the fitted concentration of half-maximal effect; % is set by controls: 0 for no effect and ±100 for the full control effect
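50 nM final substrate added after 15 min RT preincubation of 10 nM Pol kappa with compound; fluorescence read at 0 and 10 min.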
WRN inhibitor – qHTS for Inhibitors of WRN Helicase; Bifunctional 3'-5' exonuclease/ATP-dependent helicase WRN (Homo sapiens), Q14191; WRN helicase unwinding, fluorescent forked duplex, kinetic; Potency, µM (doses to about 114 µM), for inactives: at the highest dose activity change, negative = inhibition, usual class: inhibitors; 360,000 compounds, 0.46% hits; AID 651768, 2012; note: potency is the fitted concentration of half-maximal effect; % is set by controls: 0 for no effect and ±100 for the full control effect; nearly all actives have a fitted effect of over 55% in size
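Screening of the MLSMR collection measured strand separation of a quenched forked DNA duplex (100 nM) by 20 nM WRN with 2 mM ATP, all final. Compounds were preincubated with enzyme 15 min at room temperature.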
GALK inh confirm – Confirmation Assay for Inhibitors of Human Galactokinase (GALK); Potency, µM (top dose mostly 115 µM), without a hit: top-dose activity, negative = inhibition, usual class: inhibitors; purified GALK, Kinase-Glo ATP depletion luminescence; shares compounds with Pol eta inh-1; AID 2015, 2009; 150 compounds, 70% hits
GALK redox cs – Confirmatory Assay for Inhibitors of Human Galactokinase (GALK): Phenol-HRP redox assay counterscreen; shares compounds with Pol eta inh-1; Phenol red-HRP H2O2 redox cycling, absorbance 600 nm; Potency, µM (titrated, usually from 115 µM), for inactives: at the top dose activity change, negative = H2O2 signal, usual class: inhibitors; 150 compounds, 40% hits; AID 2035, 2009
HEK293 viability – Secondary Assay for Inhibitors of Human Galactokinase (GALK): HEK-293 Cell Viability Assay | shares compounds with Pol eta inh-1 | HEK-293 viability, ATP luminescence (CellTiter-Glo), 24/48 h | Potency, µM (highest dose often 46.1 µM), for inactives: top-dose activity change, negative = cytotoxicity, hits mostly inhibitors | 170 compounds, 10% hits | AID 2547, 2010; note: potency is the fitted concentration of half-maximal effect; % is set by controls: 0 for no effect and ±100 for the full control effect
Pol kappa inh-2 – qHTS for Inhibitors of Polymerase Kappa: Confirmatory Assay for Cherry-picked Compounds. shares compounds with Pol eta inh-1. Potency, µM, hits mostly inhibitors. 920 compounds, 76% hits. AID 720501, 2013. purified Pol-kappa, fluorescent strand-displacement substrate; note: potency is the fitted concentration of half-maximal effect
Pol eta inh-2 – qHTS for Inhibitors of Polymerase Eta: Confirmatory Assay for Cherry-picked Compounds. shares compounds with Pol eta inh-1. Pol eta primer extension, TAMRA/BHQ fluorescence, 10 min. Potency, µM, hits mostly inhibitors. 2,600 compounds, 64% hits. AID 720502, 2013; note: potency is the fitted concentration of half-maximal effect
Active calls of the source: *; ? = inconclusive; . = not tested or not shown; [ ] = remark or other dose. An excerpt weighted towards active compounds, which were near 2.3% of everything screened. Calls come from the whole dose curve; as a rule, active = well fitted curve in the direction sought with a large enough effect; inconclusive = small, poorly fitted or top-dose-only effect, or another doubt; inactive = no such curve, though single readings can be large; an effect the other way counts as inactive or inconclusive.

SMILES | Pol beta inh | Pol eta inh-1 | Pol iota inh | Pol kappa inh-1 | WRN inhibitor | Pol eta inh-2 | others
O=C(COC(=O)c1ccc([N+](=O)[O-])s1)NCc1ccc(F)cc1 | ? | 79µM* | ? | -27% | -5%[11.6 µM] | ?
COCO[C@H]([C@@H](C)C=C(Br)Br)[C@@H](C)COCc1ccc(OC)cc1 | . | . | -4% | -13% | . | .
COc1ccccc1NC(=O)c1c(-c2ccc(C)cc2)nnc2ccccc12 | 25% | 12% | 11% | 1% | . | .
COc1ccc(N2Cc3cccc(C(=O)Nc4cc(C)cc(C)c4)c3C2=O)cc1 | 10µM* | 79µM* | 71µM* | ? | . | ? | Pol kappa inh-2=42*
COc1ccccc1CNC(=O)CSc1ccsc1[N+](=O)[O-] | ? | -5% | ? | -16% | -7% | .
CCCCCCCCN1[C@@H](CC(C)=O)c2ccc(/C=C/C(C)=O)cc2S1(=O)=O | . | . | ? | 14% | . | .
CC(/C=N/NC(=O)c1ccncc1)=C\c1ccccc1 | 5% | 0% | -4% | -23% | -13% | .
Cc1cc(C)nc(NC(=O)c2cnc3sccn3c2=O)n1 | -24% | -15% | 12% | -5% | 0% | .
COc1ccc(OC)c(CCNC(=O)CCc2cn(Cc3cc(C)ccc3C)c3ccccc23)c1 | ? | -11% | 0% | -12% | . | .
CC[C@H](C)C(N)C(=O)O (some centres undefined) | . | . | . | 22%[60.1 µM] | . | .
O=c1cc(-c2cc(O)c(O)c(O)c2)oc2cc(O)cc(O)c12 | . | . | . | 0.4µM* | . | . | GALK inh confirm=42µM*;GALK redox cs=-1%;HEK293 viability=-2%
O=C(O)c1cccc(-c2ccc(/C=N/NC(=O)C3COc4ccccc4O3)o2)c1 (centres undefined) | 20µM* | 28µM* | ? | ? | ? | 60*
O=C(NC1(O)C(=O)c2ccccc2C1=O)c1ccccc1 | -6% | 32µM* | 6.3µM* | -17% | -19% | . | GALK inh confirm=24µM*;GALK redox cs=11µM*;HEK293 viability=-1%
Cc1sc2nc(SCC(=O)N3CC(C)OC(C)C3)n(C)c(=O)c2c1C (centres undefined) | ? | 16µM* | ? | -9% | -10%[11.6 µM] | ?
COc1ccc2c(CNCCc3ccc(SC)cc3)c(C(=O)O)n(Cc3ccc(F)cc3)c2c1 | 2% | -12% | -19% | -1% | . | .
NCC(=O)c1c[nH]c2ccccc12 | . | . | ? | -23% | . | .
CNc1c(Br)cc(C=O)cc1Br | . | . | 4% | -7% | . | .
O=C(O)c1cc(NS(=O)(=O)c2ccc(NCc3ccccc3)c([N+](=O)[O-])c2)cc(C(=O)O)c1 | -20% | 16µM* | -11% | -24% | -9%[11.6 µM] | . | Pol kappa inh-2=?
O=C(O)c1ccc(COc2c(F)c(F)c(F)c(F)c2F)o1 | 40µM* | 22µM* | 22µM* | ? | -24%[57.1 µM] | 76*
Cc1ccc(Nc2nnc(-c3ccc(C)c(S(=O)(=O)N4CCOCC4)c3)c3ccccc23)cc1 | -8% | -8% | -2% | -24% | . | .
CN(C)/[N+]([O-])=N\Oc1cc(OC(=O)c2ccc(N)cc2)c([N+](=O)[O-])cc1[N+](=O)[O-] | . | . | ? | -19% | . | .
Cc1cc(NC2=CC(=O)C(=O)c3ccccc32)no1 | . | 22µM* | ? | -12% | 1%[11.6 µM] | ?
Cc1c(C(=O)O)sc2nc(CSc3nnc(-c4ccc(F)cc4)n3C)[nH]c(=O)c12 | 1% | 35µM* | ? | -30% | ? | ?
COc1ccc(CN(Cc2ccccc2)C(=O)c2ccc(NC(C)=O)cc2)cc1COc1ccc(NC(C)=O)cc1 | . | . | 26% | -22% | . | .
C=CCn1c(O)c(N=NC(=O)CNC(=O)/C=C/c2ccc(OC)cc2)c2ccccc21 | 39% | 10% | 15% | -13% | -7% | .
SMILES | Pol beta inh | Pol eta inh-1 | Pol iota inh | Pol kappa inh-1 | WRN inhibitor | Pol eta inh-2 | others
COc1cc(/C=C2\C(=O)N(c3cccc(C(=O)O)c3)N=C2C)ccc1OCc1ccccc1 | . | 32µM* | . | . | 2.7µM* | ?
O=C(O)CCCC(=O)Nc1ccc(N2CCCC2)cc1 | -2% | 13µM* | ? | 35µM* | -8%[57.1 µM] | 48*
O=C(C1COc2ccccc2O1)N1CCN(S(=O)(=O)c2cc(F)ccc2F)CC1 (centres undefined) | . | 1% | 3% | -8% | 2% | .
O=C1NN(c2ccccc2)C(=O)/C1=C/c1coc2ccccc2c1=O | -21% | ? | ? | ? | ? | .
CCC(C)n1c(=O)c2sccc2n2c(CCCC(=O)N3CCN(c4ccccc4)CC3)nnc12 (centres undefined) | 7% | -16% | 37% | 4% | . | .
CCOc1ccc(C(=O)N/N=C/c2ccc(-c3ccc(S(=O)(=O)Nc4ncccn4)cc3)o2)cc1 | -3% | 22µM* | 18µM* | ? | ? | ? | Pol kappa inh-2=24*
O=C(CCn1cccn1)Nc1ccc(Br)cc1F | 81% | -9% | 4% | 0% | . | .
Cc1ccccc1N1C(S)=C(C#N)C(=O)NC1c1ccco1 (centres undefined) | 28µM* | 28µM* | 22µM* | -44% | -8%[11.6 µM] | ?
